# PubChem BioAssay AID1851 (National Center for Advancing Translational Sciences (NCATS), 2009)
# About 2,600 (16%) of roughly 16,000 compounds were called active. Another 20% or so got no clear call; they are omitted. These entries were drawn from the full list. Values without a mark were called inactive. The call rests on the fitted dose curve; in most records, active means well fitted curve in the direction sought with a large enough effect; inconclusive means small, poorly fitted or top-dose-only effect, or effect the other way; inactive means no such curve, though single readings can be large or run the other way.
# Target: Cytochrome P450 2D6 (Homo sapiens) (UniProt P10635)
# Sequence (P10635 whole entry, looked up): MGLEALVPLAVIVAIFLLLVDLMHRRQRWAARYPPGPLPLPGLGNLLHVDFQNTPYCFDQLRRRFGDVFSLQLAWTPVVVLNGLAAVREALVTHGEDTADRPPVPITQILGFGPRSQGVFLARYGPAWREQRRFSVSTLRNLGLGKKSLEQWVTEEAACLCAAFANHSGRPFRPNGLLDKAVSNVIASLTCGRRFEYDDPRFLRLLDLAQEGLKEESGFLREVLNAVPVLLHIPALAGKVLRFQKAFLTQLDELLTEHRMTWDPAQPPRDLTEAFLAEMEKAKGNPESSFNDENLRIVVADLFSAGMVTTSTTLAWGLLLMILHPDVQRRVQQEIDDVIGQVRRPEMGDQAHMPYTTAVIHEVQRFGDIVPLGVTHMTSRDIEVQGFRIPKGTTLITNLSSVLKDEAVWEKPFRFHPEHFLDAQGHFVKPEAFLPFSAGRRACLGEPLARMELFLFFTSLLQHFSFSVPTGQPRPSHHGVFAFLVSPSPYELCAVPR
# Assay: Cytochrome panel assay with activity outcomes
# Details: recombinant CYP, pro-luciferin dealkylation, luminescence, p450-cyp2d6; series mostly up to 57.1 µM; activity, negative = inhibition: at the top concentration
# On the % scale 0 is the no-effect control and ±100 the full control effect.
Compound,"activity, negative = inhibition",AC50
CO[C@@H]1COC(=O)[C@H](C)NC(=O)[C@@H](C)COC(=O)CCC[C@H]1C,8.56% [at 11.4 µM],–
CS(=O)(=O)N1CCC2(CC1)CN(Cc1nccs1)C2,4.64%,–
CCOC(=O)Cc1csc(NC(=O)c2ccc(S(=O)(=O)N3CCCCC3)cc2)n1,1.88%,–
Cc1ccc(C2CC(=O)c3cnc(N4CCc5ccccc5C4)nc3C2)cc1 (configuration not stated),3.43%,–
COc1ccc(C(=O)OC(C)CN2CCN(C)CC2)cc1OC (configuration not stated),–,3.55 µM (active)
CCOC(=O)N1CCC(NC(=O)c2cc(S(=O)(=O)N3CCCC3)cn2C)CC1,–,inactive
CCn1c(SCC(=O)c2ccccc2)nnc1-c1cccs1,–,14.1 µM (active)
COc1ccc(/C=C/c2ccncc2)cc1,–,8.91 µM (active)
CCC(c1nnnn1CCOC)N1CCN(C(=O)c2ccco2)CC1 (configuration not stated),-6.06%,–
CC(CCc1ccccc1)NC(=O)/C=C/c1ccccc1 (configuration not stated),-18.2%,–
O=C1CSC2(CCN(CCCN3c4ccccc4Sc4ccc(Cl)cc43)CC2)N1,–,0.631 µM (active)
COc1cccc([C@@H]2Oc3ccc(OC)cc3/C(=N/OC[C@@H](O)COCc3ccco3)[C@@H]2O)c1,5.07% [at 11.4 µM],–
O=c1c(-c2cc(F)cc(F)c2)nc2cnc(N3CCNCC3)nc2n1C1CC1,-10.9%,–
C[C@H](N)C(=O)O,9.23%,–
COc1cc(/C=C/C(=O)Nc2ccccc2C(F)(F)F)cc(OC)c1OC,4.2%,–
N#Cc1c(-n2ccnc2)cccc1-n1ccnc1,–,6.31 µM (active)
COc1cc(C(=O)Oc2ccccc2/C=N/NC(=O)c2ccc(C)cc2)cc(OC)c1OC,38%,–
O=C(Cc1ccccc1)Nc1nc2ccc(Cl)cc2c2nc(-c3ccco3)nn12,–,10 µM (active)
CCCCC#Cc1nc(N)c2ncn([C@@H]3O[C@@H](C(=O)NCC)[C@H](O)[C@@H]3O)c2n1,11%,–
CCC(=O)NC(=S)Nc1ccc(NC(=O)COc2ccc(Cl)cc2Cl)cc1,-6.84%,–
S=C1N(c2ccccc2)C(c2ccc(Cl)cc2)N2CCCN12 (configuration not stated),-9.66%,–
C=CCNC(=O)c1ccccc1Cl,-3%,–
N#Cc1cccc(NC(=O)N2CCC3(CC2)CCN(C(=O)c2ccco2)CC3)c1,-12.3%,–
CNc1ccnc(-c2c(C)noc2C)n1,-3.6%,–
CC(C)c1ccc2nc3sc(C(=O)N4CCc5ccccc5C4)c(N)c3cc2c1,-13.4%,–

Compound,"activity, negative = inhibition",AC50
CC(=O)NCCNc1ncnc2ccc(-c3ccccc3C#N)cc12,-9.82%,–
O=c1cnc2cnc(Nc3ccccc3)nc2n1CCc1ccccc1,-1.38%,–
COc1ccc(CNc2ncnc3ccc(-c4c(C)noc4C)cc23)c(OC)c1,–,15.8 µM (active)
CC(Oc1ccc(Cl)cc1)C(=O)/C=C/N(C)C (configuration not stated),5.98%,–
COc1ccc(CCNC[C@H](O)c2ccc(O)cc2)cc1OC,0.765%,–
O=c1c(-c2ccccc2)nc2cnc(N3CCOCC3)nc2n1Cc1cccs1,10.8%,–
COc1ccc(N=C2S/C(=C\c3ccc(C)s3)C(=O)N2CC(C)C)cc1,1.59%,–
CC(C)(C)C(=O)OCc1cn(-c2ccc(Cl)cc2)nn1,-28.8%,–
Cc1ccccc1-c1cc(NCCN2CCOCC2)ncn1,-12%,–
CCCCCn1c(SCc2ccncc2)nc2cc(C(=O)NCc3ccco3)ccc2c1=O,–,0.794 µM (active)
CC1=N/C(=C\c2ccc([N+](=O)[O-])cc2)C(=O)N1c1ccc(Br)c(C)c1,3.34%,–
Cc1cccc(-c2c3c(=O)n(C)c(=O)n(C)c3cn2C2CCCCC2)c1,-15.1%,–
CC(=O)OC1CCC(OC(C)=O)c2c1n([O-])c(C)c(C)[n+]2=O (configuration not stated),3.23%,–
COCCn1c(=O)c(-c2cc(F)cc(F)c2)nc2cnc(Oc3cccc(Cl)c3)nc21,-0.734%,–
CCOC(=O)c1c(C)nc2sc3c(=O)n(-c4ccc(OC)cc4)nnc3c2c1-c1ccc(OC)cc1,-1.38%,–
Cc1ccc(-c2nc(-c3nccc4ccccc34)oc2-c2ccccc2)cc1,-9.6% [at 11.4 µM],–
COc1ccccc1CNc1cc(-c2ccoc2)ncn1,–,15.8 µM (active)
COc1cccc(/C(O)=C2/C(=O)C(=O)N(Cc3cccnc3)C2c2ccco2)c1 (configuration not stated),1.15%,–
CCCCNC(=O)NS(=O)(=O)c1ccc(C(=O)OC(C)C)o1,8.69%,–
C/C(=N\O)c1ccc2[nH]ccc2c1,-1.06%,–
CC(=O)c1cc(C#N)c(Oc2ccc(F)cc2)nc1C,8.22%,–
CO[C@H]1OC[C@@]2(C)[C@@H]3C4=C(CN2C(=O)OC(C)(C)C)[C@H](C)[C@H](CO)[C@H](CO)[C@H]4CC[C@H]13,-0.655%,–
CN(C)c1ncc2nc(-c3cc(F)cc(F)c3)c(=O)n(CCC#N)c2n1,0.117%,–
O=c1c(-c2cc(F)cc(F)c2)nc2cncnc2n1Cc1ccccc1Cl,-8.97%,–
C[C@@H]1NC(=O)C/C=C\[C@@H](C)[C@@H]2C=C[C@H](O)[C@@H](COC(=O)[C@H](C)NC(=O)C/C=C\[C@@H](C)[C@@H]3C=C[C@H](O)[C@@H](COC1=O)O3)O2,9.45% [at 11.4 µM],–

Compound,"activity, negative = inhibition",AC50
COc1ccc(CNc2ncnc3ccc(-c4ccoc4)cc23)c(OC)c1,–,10 µM (active)
CC(C)(C)c1nnc(NC(=O)NS(=O)(=O)c2ccccc2)s1,-2.56%,–
CC[C@@H]1OC(=O)[C@H](C)[C@H](O[C@@H]2C[C@](C)(OC)[C@H](O)[C@H](C)O2)[C@H](C)[C@H](O[C@@H]2O[C@@H](C)C[C@@H](N(C)C)[C@@H]2O)[C@](C)(O)C[C@H](C)C(=NOCOCCOC)[C@H](C)[C@H](O)[C@]1(C)O,-0.0352% [at 25.6 µM],–
Cn1cccc1C(=O)N1CCC2(CCN(C(=O)Nc3cccc(F)c3)CC2)CC1,-2.09%,–
COC(=O)[C@@]1(Cc2ccc(F)cc2)[C@H]2c3cc(C(=O)N4CCCC4)n(CCCNc4ncc(C(F)(F)F)cc4Cl)c3C[C@H]2CN1C(=O)c1ccccc1,3.6%,–
Cn1c(OCc2ccc3c(c2)OCO3)nc2c1c(=O)n(Cc1ccc(Cl)c(Cl)c1)c(=O)n2C,–,5.01 µM (active)
CC(C)Oc1ccc2c(=O)c3cc(C(=O)O)ccc3oc2c1,0.758%,–
CNC(=S)Nc1ccc(Nc2ccccc2)cc1,-29.5%,–
CCOC(=O)CSC1=NC(=O)/C(=C\c2ccc(Cl)cc2)S1,-3.61%,–
O=C(Nc1ccc(F)cc1)c1ccc(-n2ccnc2)nc1,–,0.178 µM (active)
CCCC(=O)Nc1nc(C(=O)OCC)cs1,-5.9%,–
COC(=O)[C@H]1C[C@@H]1[C@H](NC(=O)Oc1ccc(F)cc1)c1ccccc1,-5.03%,–
NC(=O)c1ccc(N2CCCCC2)c(N2C(=O)C3CC=CCC3C2=O)c1 (configuration not stated),-4.43%,–
COc1ccccc1CN(Cc1cc2cc3c(cc2[nH]c1=O)OCCO3)Cc1nnnn1Cc1ccco1,–,14.1 µM (active)
CCC(C)(C)c1ccc(Oc2cccc(C(=O)O)c2)cc1,13.3% [at 11.4 µM],–
CC1=C(C(=O)Nc2ccccc2F)C(c2ccsc2)C2=C(CC(c3ccccc3)CC2=O)N1 (configuration not stated),-23.9%,–
CC(C)(C)N(NC(=O)Nc1ccc(Cl)c(Cl)c1)C(=O)c1ccccc1,–,28.2 µM (active)
Cc1ccc(OC(=O)c2ccc(N3CCOCC3)c([N+](=O)[O-])c2)cc1,-15.1%,–
CCC1C(=O)N=C(SCC(=O)Nc2ccc(C(=O)OC)cc2)NC1=O (configuration not stated),22.4%,–
COCCCn1c(=S)[nH]c2ncccc2c1=O,-7.67%,–
COCCNc1ncnc2ccc(-c3c(C)noc3C)cc12,-2.91%,–
Cn1c(=O)cc(OCCCC(=O)N2CCN(c3ccccc3)CC2)c2ccccc21,-13.9%,–
COc1ccc2[nH]cc(CCNc3cc(-c4ccoc4)ncn3)c2c1,–,12.6 µM (active)
COc1ccc([C@@H](Nc2ccccn2)c2cc(C(C)(C)C)cc(C(C)(C)C)c2O)cc1,-16.7% [at 11.4 µM],–
C=CCSc1nnc(NC(=O)COc2ccc3ccccc3c2)s1,-15.8%,–

Compound,"activity, negative = inhibition",AC50
CN1CCC2(CC1)CCN(C(=O)c1cc(C(F)(F)F)cc(C(F)(F)F)c1)CC2,0.0116%,–
CCCCN1CCC(COC(=O)c2cc(Cl)c(N)c3c2OCCO3)CC1,–,1.26 µM (active)
Cc1nc(S(=O)(=O)N(C)c2ccccc2)c(C#N)c(C)c1Cl,-18.8%,–
Cc1ccc(NC(=O)CCC(=O)NNS(=O)(=O)c2ccccc2)c(C)c1,-2.14%,–
Cc1ccc(NC(=O)c2cc(Cl)nc3ccccc23)cc1,–,0.178 µM (active)
Cc1ccsc1/C=N/Nc1nc(Cl)c(Cl)cc1Cl,-15.6%,–
O=c1c(-c2cc(F)cc(F)c2)nc2cnc(Oc3ccccc3)nc2n1C1CC1,-1.3%,–
O=C(Nc1ccc(Cl)cc1Cl)c1cccc(N2C(=O)C=CC2=O)c1,-19.8%,–
Cc1cccc(CNc2cc(-c3cccc(NS(C)(=O)=O)c3)ncn2)c1,-19.4%,–
CC12CS(=O)(=O)CC1SC(=S)N2c1ccccn1 (configuration not stated),-5.58%,–
COc1ccc(C(=S)Nc2ccccc2)cc1,-50.9%,–
COC(=O)C(C)Sc1ccc2nnc(-c3ccc(F)cc3)n2n1 (configuration not stated),-1.9%,–
COC(=O)C/C=C\[C@@H](C)[C@@H](/C=N\O[C@@H](C)c1cc(-c2c(C)cc(C)cc2C)no1)OC,-10.8% [at 11.4 µM],–
COc1cccc(NC(=O)c2oc3ccccc3c2NC(C)=O)c1,-15.6%,–
O=c1c(-c2cccc(Cl)c2)nc2cncnc2n1-c1ccccc1,-20.1%,–
COc1ccc(C2/C(=C(/O)c3ccc(Cl)cc3)C(=O)C(=O)N2CCN2CCOCC2)c(OC)c1 (configuration not stated),-38.4%,–
CCC(=O)NNc1cc(=O)c2c(=O)n(C)c(=O)n(C)c2[nH]1,-4.88%,–
Cc1noc(C)c1-c1nccc(N(C)C)n1,9.87%,–
CCCNC(=O)c1c(C)cc(=O)oc1C,-29%,–
Cn1cccc1C(=O)N1CCC2(CC1)CCN(c1ccccn1)CC2,-9.95%,–
COc1ccc(-c2nc(C(=O)N3CCN(C)CC3)sc2-c2ccc(OC)cc2)cc1,-10.4%,–
c1csc(CNc2nc(-c3ccc4c(c3)OCO4)nc3ccccc23)c1,–,10 µM (active)
